# Screening results from PubChem BioAssay.
# RORgamma inh – ROR gamma (mouse) transcription inhibition; P51450; Drosophila S2 Gal4-RORgamma UAS-luciferase reporter, 20 h; Potency, µM (series often up to 53.6 µM), for the others: top-dose activity change, negative = inhibition, hits mostly inhibitors; 310,000 tested, 5.4% active; AID 2551; further: nearly all actives have a fitted effect of over 60% in size
# Target sequence (P51450 whole entry, looked up, the tested form may be a part): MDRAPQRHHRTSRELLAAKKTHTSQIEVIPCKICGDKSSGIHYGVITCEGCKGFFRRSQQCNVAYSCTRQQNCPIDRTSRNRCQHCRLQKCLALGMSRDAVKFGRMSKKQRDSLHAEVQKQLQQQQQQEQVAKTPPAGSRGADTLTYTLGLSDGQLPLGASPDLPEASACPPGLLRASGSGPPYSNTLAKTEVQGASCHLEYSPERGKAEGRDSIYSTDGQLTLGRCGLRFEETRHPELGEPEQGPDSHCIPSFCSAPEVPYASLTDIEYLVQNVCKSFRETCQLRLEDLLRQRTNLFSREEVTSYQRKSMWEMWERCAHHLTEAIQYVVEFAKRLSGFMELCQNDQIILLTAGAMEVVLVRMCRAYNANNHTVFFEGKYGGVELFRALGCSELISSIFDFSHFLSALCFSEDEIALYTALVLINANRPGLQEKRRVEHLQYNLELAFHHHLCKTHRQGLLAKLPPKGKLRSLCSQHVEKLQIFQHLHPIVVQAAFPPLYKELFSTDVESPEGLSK
#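 Luminescence from a UAS-regulated Photinus luciferase reporter in stably transfected Drosophila Schneider cells is measured; decreased signal marks ROR gamma inhibition. Fusion expression is induced by 700 uM copper sulfate for 20 hr.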
# Gal4-VP16 FLuc – inhibits Gal4-VP16 luciferase reporter, ROR gamma counter-screen | Drosophila S2 Gal4-VP16 UAS-luciferase, luminescence, 20 h | Potency, µM (top dose mostly 53.6 µM), for inactives: top-dose activity, negative = inhibition, most hits filed as inhibitors | 310,000 tested, 3.5% active | AID 2546;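 further: Gal4-VP16 expression switched on by copper sulfate through the metallothionein promoter; nearly all actives have a fitted effect of over 50% in size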
# DT40 TDP1 no CPT – qHTS for Inhibitors of human tyrosyl-DNA phosphodiesterase 1 (TDP1): qHTS in cells in absence of CPT | DT40 Tdp1-/- hTDP1 cells, no CPT, ATP luminescence, 48 h | Potency, µM (doses to about 46.2 µM), without a hit: at the highest dose activity change, negative = growth inhibition, usual class: inhibitors | 420,000 tested, 15% active | AID 686978, 2013; further: nearly all actives have a fitted effect of over 55% in size
#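 Growth kinetics read by CellTiter-Glo luminescence after ≥48 hr at 37 °C. Cells: DT40 Tdp1-/- stably carrying human TDP1, 400 per well, compound exposure in the absence of CPT (DMSO vehicle).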
# ELG1 repair inh – ELG1-dependent DNA repair inhibition. HEK293T ELG1-luciferase reporter, luminescence, 16 h; DNA damage induced by 5-fluorouridine. Potency, µM (doses to about 46.1 µM), without a hit: at the top dose activity change, negative = inhibition, hits mostly inhibitors. 330,000 tested, 2.3% active. AID 504467; further: nearly all actives have a fitted effect of over 55% in size
#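 DMSO vehicle served as the neutral condition. Each well held 2,000 cells given 5-fluorouridine plus compound; after 16 hr at 37 °C/5% CO2, ONE-Glo was added and luciferase measured 30 min later.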
# DT40 TDP1 CPT – growth inhibition of DT40 Tdp1-/-;hTDP1 cells with camptothecin (screen for TDP1 inhibitors). chicken DT40 Tdp1-/-;hTDP1 cells + 20 nM CPT, ATP luminescence, 48 h. Potency, µM (top dose mostly 46.2 µM), without a hit: at the highest dose activity change, negative = growth inhibition, most hits filed as inhibitors. 420,000 tested, 12% active; further: nearly all actives have a fitted effect of over 55% in size
#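 Chicken DT40 Tdp1-/- cells complemented with human TDP1, 400 cells/well, exposed to compounds plus 20 nM camptothecin for at least 48 h at 37 C; viability read as ATP content by CellTiter-Glo luminescence.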
# 12-LOX inh – inhibitors of human 12S-lipoxygenase ALOX12; purified 12hLO, xylenol orange hydroperoxide absorbance; 580,000 tested, 1.1% active; P18054; Potency, µM (titrated, usually from 108 µM), for inactives: at the top dose activity change, negative = inhibition, most hits filed as inhibitors
#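 Purified human 12hLO (150 nM final) in 25 mM Hepes, 0.01% Triton X-100, pH 7.0 was preincubated 15 min at room temperature with compound. Then 40 uM arachidonic acid was added, 30 min. Hydroperoxide was read by Fe-XO absorbance ratio 573/405 nm.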
# The depositor's hits bear a star; ? = inconclusive; . = no result shown; [ ] = another dose, or the depositor's remark. Compounds with a hit are over-represented: about 15% of the library has one in this group of screens. The call rests on the fitted dose curve; in most records, active means well fitted curve in the direction sought with a large enough effect; inconclusive means small, poorly fitted or top-dose-only effect, or another doubt; inactive means no such curve, though single readings can be large; an effect the other way counts as inactive or inconclusive. On the % scale 0 is the no-effect control and ±100 the full control effect; potency means the concentration at half of the fitted maximal effect.
SMILES,RORgamma inh,Gal4-VP16 FLuc,DT40 TDP1 no CPT,ELG1 repair inh,DT40 TDP1 CPT,12-LOX inh
Cc1ccccc1C(=O)N1CCN(c2ccc(NC(=O)c3ccc4c(c3)OCCO4)cc2)CC1,?,-3.0%,23.1µM*,?,?,-2.8%
O=C(O)Cn1nc(C2CC2)nc1CCCN1CCCC1=O,.,.,.,.,.,19.0%
COc1cc(OC)cc(-c2nnc(NC(=O)Cc3ccc(F)cc3)o2)c1,0.708µM*,0.631µM*,2.59µM*,13.8%,1.46µM*,0.1%
CN(Cc1ccccc1)CC1(O)CCCN(CCCc2ccccc2)C1=O (centres undefined),.,.,.,.,.,88.1%
CC(C)(C)c1ccc(/C=C2\Oc3cc(O)ccc3C2=O)cc1,?,?,?,?,20.6µM*,-6.6%
CC(=O)Nc1ccc2ccccc2c1,32.9%,5.1%,6.6%,?,2.1%,.
CSc1ccc(/C=C/C(=O)Nc2ccccc2-c2cccs2)cc1,.,.,.,.,.,-5.6%
CCOP(=O)(OCC)c1nc(-c2cccs2)oc1NCc1ccccc1,.,.,.,.,.,10.9%
CCc1cccc(NC(=O)C23CC4CC(CC(C4)C2)C3)c1,.,.,.,.,.,59.4%
CCn1cc(S(=O)(=O)N2CC[C@H](c3nc(C)no3)[C@H](NC(=O)C3CC3)C2)cn1,.,.,.,.,.,27.8%
O=[N+]([O-])c1cccc(S(=O)(=O)c2ccc(N3CCCCC3)c([N+](=O)[O-])c2)c1,?,-5.8%,25.9µM*,?,?,-2.7%
CCOc1ccc(NC(=O)Cn2c(=O)oc3cc(S(=O)(=O)NC4CCCC4)ccc32)cc1,.,.,11.6µM*,.,14.6µM*,-11.2%
CC[C@]1(O)C[C@@H]2CN(CCc3c([nH]c4ccccc34)[C@](C(=O)OC)(c3cc4c(cc3OC)N(C)[C@H]3[C@](O)(C(=O)OC)[C@@H](C(=O)OC)[C@@]5(CC)C=CCN6CC[C@@]43[C@@H]65)C2)C1,44.5%,?,0.106µM*,.,0.0841µM*,?
Cc1ccc(Cl)cc1N1CCN(C(=S)NCc2ccco2)CC1,8.1%,12.5%,18.4µM*,?,-7.2%,?
Nc1c(C(=O)Nc2cc(Cl)cc(Cl)c2)sc2nc(-c3ccncc3)ccc12,.,.,.,.,.,1.6%
CCCN1CCN(S(=O)(=O)c2ccc3c(c2)NC(=O)C(C)S3)CC1 (centres undefined),-7.6%,0.1%,-24.2%,-3.4%,?,-6.5%
C=CCNC(=S)N/N=C/c1ccc(C)cc1C,0.447µM*,?,5.17µM*,?,5.17µM*,?
NC(=O)c1ccccc1OCC(=O)N1CCc2ccccc2C1,?,-13.3%,13µM*,-2.0%,?,-0.7%
COc1ccc(C(=O)N2CCC3(CC2)CCN(c2cccc(-c4ccccc4)c2)CC3)cc1,2.8%,-10.4%,0.231µM*,.,0.116µM*,-12.9%[57.4 µM]
Nc1nc(NC(=O)C(Cl)(Cl)Cl)nn1-c1ccccc1,12.6µM*,?,-18.0%,-0.1%,-7.3%,-0.7%
COc1ccc(OCCOC(=O)Cn2cnc3c2c(=O)n(C)c(=O)n3C)cc1,.,.,.,.,.,21.2%
Cc1nc2nc(C(F)(F)F)[nH]n2c(=O)c1Cc1ccccc1Cl,.,.,.,.,.,-32.0%
Cc1nn(-c2ncnc3nc[nH]c23)c2c1C(c1ccc(F)cc1Cl)CC(=O)N2 (centres undefined),.,.,.,.,.,9.0%
COc1ccc(CCNC(=O)C(=O)NCC(c2ccco2)S(=O)(=O)c2cccs2)cc1 (centres undefined),.,.,13µM*,.,13µM*,-18.7%
O=C(COC(=O)c1ccc(O)cc1)Nc1ccc(S(=O)(=O)N2CCOCC2)cc1,.,.,-11.3%,-11.5%,-7.2%,-23.5%
SMILES,RORgamma inh,Gal4-VP16 FLuc,DT40 TDP1 no CPT,ELG1 repair inh,DT40 TDP1 CPT,12-LOX inh
Cc1ccc(-c2nc(N/N=C/c3ccncc3)c3ccccc3n2)cc1,?,0.282µM*,18.4µM*,?,20.6µM*,-1.2%
COc1cccc(C2CCCCN2Cc2nc(CCc3ccccc3)no2)c1 (centres undefined),.,.,.,.,.,-11.0%
COc1ccc(/C=C/C(=O)c2ccc(O)cc2)cc1COc1ccc(F)cc1,-22.4%,-10.9%,?,?,?,-27.2%
CC1(C(=O)Nc2cccc3ccccc23)CCN1C(=O)C1(c2ccccc2)CCCC1 (centres undefined),.,.,18.4µM*,.,?,-15.0%
Cc1nn(Cc2ccc(Cl)cc2)c(C)c1NC(=O)c1c(-c2ccccc2)noc1C,?,-24.1%,-29.9%,13µM*,16.4µM*,?
CN1CC(=O)N(C2CCC2)Cc2c(NCc3ccc(F)cc3)ncnc21,.,.,.,.,.,-2.8%[6.33 µM]
Cc1nc(C)n(CC(=O)N2CCCC(C(=O)c3ccc(Cl)cc3C)C2)n1 (centres undefined),34.9%,-18.3%,18.4µM*,-3.8%,0.411µM*,-8.6%
COc1cccc(-c2nc(SCC(=O)Nc3nc(-c4ccccc4)c(C)s3)[nH]c(=O)c2C#N)c1,6.5%,-0.6%,-9.8%,-1.9%,3.3%,14.1µM*
COc1cc(NC(=O)Cn2c(-c3cnccn3)nc(C)c(CCO)c2=O)cc(OC)c1OC,.,.,.,.,.,4.6%
CC(C)Oc1cccc(C(=O)NC(=S)N2CCN(c3ccc(C(F)(F)F)cc3[N+](=O)[O-])CC2)c1,0.447µM*,1.12µM*,?,?,?,?
O=C1NCc2ccccc2CC12CCCN2CC1CC=CCC1 (centres undefined),.,.,.,.,.,15.0%[6.33 µM]
COc1ccc(CCNC(=O)C2CCN(Cc3nc(-c4ccccc4C)oc3C)CC2)cc1OC,3.8%,?,16.4µM*,?,23.1µM*,0.0%
COc1ccc(-c2cc(N3CCC(NC(=O)c4cc(Cl)ccc4F)CC3)n[nH]2)cc1,.,.,.,.,.,47.5%
COc1ccc(-c2nc3sc(CCNC(=O)Cc4ccc(F)cc4)c(C)n3n2)cc1,.,.,16.4µM*,.,16.4µM*,-23.7%
Cc1ccc2nc(C)cc(C(=O)N(C)C3CCS(=O)(=O)C3)c2c1 (centres undefined),.,.,.,.,.,9.9%
CCCSc1ncc(Cl)c(C(=O)Nc2sc3c(c2C(N)=O)CCCC3)n1,.,.,12.8%,.,20.7%,-33.2%
Cc1ccc2c(c1)C(=O)C(=O)N2CCCOc1ccccc1,24.5%,2.7%,2.06µM*,4.4%,1.03µM*,-19.0%
Cc1cc(C)c(C)c(S(=O)(=O)Nc2ccc3cn[nH]c3c2)c1C,.,.,20.6µM*,-20.5%,?,3.8%
CN(C)c1ccc(/C=C2\SC(=S)N(Nc3ncc(C(F)(F)F)cc3Cl)C2=O)cc1,-24.9%,-0.2%,8.2µM*,15.8%,8.2µM*,-18.1%
Cc1cccc(Nc2nc(N)nc(CN3CCN(c4ccccc4F)CC3)n2)c1,.,.,?,.,-25.5%,0.3%
CCOc1cc2ccccc2cc1C(=O)OCC(=O)Nc1ccc(Br)cc1,.,.,-5.1%,.,-28.6%,.
CCCOc1cccc(NC(=O)c2c(-c3ccccc3Cl)noc2C)c1,.,.,8.2µM*,.,9.2µM*,-10.0%
